Experimental data reported in PubChem BioAssay (EPA / NIEHS).
Results filed as inconclusive are left out. Activity calls are given as the source filed them. How the source made its calls, unless noted: active means hit-call score of the fitted dose curve at least 0.9, where 1 is the maximum; inactive means score below 0.9.

What was measured:
[1] = read-out: Monokine induced gamma interferon (MIG), CXCL9 (gene 4283); test: BSK_3C_MIG: BioMAP Diversity Plus: 3C Assay for Monokine induced gamma interferon (MIG) Biomarker Activity (AID 2283021); details: primary human endothelial cells (HUVEC); actives raise or lower the signal;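 on AC50: MIG protein level measured by immunoassay in the treated endothelial cultures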
Summary of the method: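 HUVEC primary endothelial cultures dosed with chemical; MIG quantified by ELISA at 24 h. Data fitted bidirectionally against DMSO control, with parallel SRB total-protein staining for cytotoxicity.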

[2] = BSK_3C_SRB: Viability Assessment in the BioMAP Diversity Plus: 3C Assay (AID 2283023); details: primary human endothelial cells (HUVEC);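 further: fitted both ways against DMSO so a hit may be signal rise or drop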
Summary of the method: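 Cytotoxicity readout in parallel HUVEC 3C cultures: after 24 h compound exposure, cells fixed with 10% TCA, stained with 0.1% SRB and read at 560 nm. Gain or loss relative to DMSO fitted.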

[3] = read-out: Matrix Metallopeptidase 1 (MMP1), MMP1 (gene 4312); test: BSK_BE3C_MMP1: BioMAP Diversity Plus: BE3C Assay for Matrix Metallopeptidase 1 (MMP1) Biomarker Activity (AID 2283024); details: primary human bronchial epithelial cells; actives raise or lower the signal
Summary of the method: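 Human primary bronchial epithelial cells (BE3C system) dosed for 24 h; MMP-1 quantified by ELISA. Bidirectional fit against DMSO; cytotoxicity tracked in parallel cultures by SRB total-protein staining.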

[4] = BSK_3C_Vis: BioMAP Diversity Plus: 3C Assay for Morphology Visualization (AID 2283025); details: primary human endothelial cells (HUVEC);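 further: fitted both ways so gain or loss versus DMSO counts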;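 on AC50: light microscopy image of cell morphology used as background control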
Summary of the method: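 Human umbilical vein endothelial cell morphology was inspected by light microscopy 24 h after chemical dosing; scored bidirectionally relative to DMSO.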

[5] = read-out: Pselectin, SELP (gene 6403); test: BSK_4H_Pselectin: BioMAP Diversity Plus: 4H Assay for Pselectin Biomarker Activity (AID 2283026); details: primary human endothelial cells (HUVEC); actives raise or lower the signal
Summary of the method: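 Primary human umbilical vein endothelial cells were treated 24 h, and cell-surface P-selectin was then quantified by ELISA. Bidirectional fit versus DMSO; cytotoxicity checked in parallel cultures by SRB total-protein staining.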

[6] = BSK_4H_SRB: Viability Assessment in the BioMAP Diversity Plus: 4H Assay (AID 2283027); details: primary human endothelial cells (HUVEC);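 further: cells exposed to compound for 24 h before staining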;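 on AC50: curves fitted both ways versus DMSO so AC50 may be loss or gain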
Summary of the method: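 Human umbilical vein endothelial cells, 24 h after chemical dosing; total protein measured by 0.1% sulforhodamine B staining after 10% TCA fixation, read at 560 nm. Bidirectional fitting against DMSO.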

[7] = BSK_BE3C_SRB: Viability Assessment in the BioMAP Diversity Plus: BE3C Assay (AID 2283028); details: primary human bronchial epithelial cells
Summary of the method: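 Cytotoxicity read-out: SRB (0.1%) staining of TCA-fixed (10%) human lung bronchial epithelial cells, absorbance 560 nm, 24 h post-dosing. Curves fitted both directions relative to DMSO.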

[8] = read-out: Thrombomodulin, THBD (gene 7056); test: BSK_3C_Thrombomodulin: BioMAP Diversity Plus: 3C Assay for Thrombomodulin Biomarker Activity (AID 2283029); details: primary human endothelial cells (HUVEC); actives raise or lower the signal
Summary of the method: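 Human umbilical vein endothelial cells were exposed to chemicals for 24 h; cell-surface thrombomodulin quantified by ELISA, with bidirectional fitting against DMSO baseline.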

[9] = read-out: Urokinase-type plasminogen activator receptor (uPAR), PLAUR (gene 5329); test: BSK_4H_uPAR: BioMAP Diversity Plus: 4H Assay for Urokinase-type plasminogen activator receptor (uPAR) Biomarker Activity (AID 2283030); details: primary human endothelial cells (HUVEC); actives raise or lower the signal
Summary of the method: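 uPAR level read by ELISA on HUVEC cultures (BioMAP 4H) 24 h post-dosing, analyzed for gain or loss relative to DMSO. Parallel SRB staining assessed overt cytotoxicity.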

[10] = read-out: Vascular endothelial growth factor receptor 2 (Homo sapiens) (UniProt P35968); test: BSK_4H_VEGFRII: BioMAP Diversity Plus: 4H Assay for Vascular endothelial growth factor receptor 2 (VEGFR2) Biomarker Activity (AID 2283031); details: primary human endothelial cells (HUVEC); actives raise or lower the signal
Summary of the method: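 Measured by ELISA after 24 h of compound treatment: VEGFR2 on primary human umbilical vein endothelial cells, fitted in both directions relative to DMSO. Parallel cultures received SRB staining (560 nm) for overt cytotoxicity.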

[11] = read-out: Human Leukocyte Antigen - DR isotype (HLADR), HLA-DRA (gene 3122); test: BSK_BE3C_HLADR: BioMAP Diversity Plus: BE3C Assay for Human Leukocyte Antigen - DR isotype (HLADR) Biomarker Activity (AID 2283032); details: primary human bronchial epithelial cells; actives raise or lower the signal
Summary of the method: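 Human primary bronchial epithelial cells (BE3C system) exposed to compound for 24 hours; cell-surface HLA-DR measured by ELISA, fitted bidirectionally relative to DMSO. Total protein by SRB in parallel cultures tracked cytotoxicity.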

[12] = read-out: Vascular cell adhesion molecule 1 (VCAM1), VCAM1 (gene 7412); test: BSK_4H_VCAM1: BioMAP Diversity Plus: 4H Assay for Vascular cell adhesion molecule 1 (VCAM1) Biomarker Activity (AID 2283033); details: primary human endothelial cells (HUVEC); actives raise or lower the signal
Summary of the method: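 Primary human umbilical vein endothelial cells, 4H stimulation system, treated for 24 h; cell-surface VCAM-1 quantified by ELISA. Bidirectional fitting against DMSO; cytotoxicity tracked by SRB total-protein staining in parallel cultures.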

[13] = read-out: Interferon-gamma inducible Protein 10 (IP10), CXCL10 (gene 3627); test: BSK_BE3C_IP10: BioMAP Diversity Plus: BE3C Assay for Interferon-gamma inducible Protein 10 (IP10) Biomarker Activity (AID 2283034); details: primary human bronchial epithelial cells; actives raise or lower the signal
Summary of the method: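 Primary human bronchial epithelial cells, with IP-10 measured by ELISA 24 hours after chemical dosing. Bidirectional fit against DMSO; cytotoxicity checked by SRB total protein staining in parallel cultures.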

[14] = read-out: Monokine induced gamma interferon (MIG), CXCL9 (gene 4283); test: BSK_BE3C_MIG: BioMAP Diversity Plus: BE3C Assay for Monokine induced gamma interferon (MIG) Biomarker Activity (AID 2283035); details: primary human bronchial epithelial cells; actives raise or lower the signal
Summary of the method: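 Primary human bronchial epithelial cells treated for 24 h; MIG levels measured by ELISA, fitted bidirectionally versus DMSO. Parallel SRB total-protein staining assessed cytotoxicity.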

[15] = read-out: Transforming growth factor beta 1 (TGFb1), TGFB1 (gene 7040); test: BSK_BE3C_TGFb1: BioMAP Diversity Plus: BE3C Assay for Transforming growth factor beta 1 (TGFb1) Biomarker Activity (AID 2283036); details: primary human bronchial epithelial cells; actives raise or lower the signal
Summary of the method: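 Primary human bronchial epithelial cells dosed with chemical; TGF-b1 measured by ELISA 24 h after dosing. Bidirectional curve fitting against DMSO negative control; SRB total-protein staining in parallel cultures gauged cytotoxicity.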

[16] = read-out: Plasminogen activator inhibitor-1 (PAI1), SERPINE1 (gene 5054); test: BSK_BE3C_PAI1: BioMAP Diversity Plus: BE3C Assay for Plasminogen activator inhibitor-1 (PAI1) Biomarker Activity (AID 2283037); details: primary human bronchial epithelial cells; actives raise or lower the signal
Summary of the method: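 Primary human bronchial epithelial cells (BE3C system) exposed 24 h; PAI-1 quantified by ELISA. Parallel sulforhodamine B staining of total protein flags cytotoxicity. Bidirectional fit versus DMSO.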

[17] = read-out: urokinase plasminogen activator (uPA), PLAU (gene 5328); test: BSK_BE3C_uPA: BioMAP Diversity Plus: BE3C Assay for urokinase plasminogen activator (uPA) Biomarker Activity (AID 2283038); details: primary human bronchial epithelial cells; actives raise or lower the signal;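 further: uPA protein level quantified by ELISA in cell cultures; uPA read one day after compound addition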
Summary of the method: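 ELISA for uPA on human primary bronchial epithelial cultures 24 h post-treatment, gain or loss against DMSO. Parallel SRB staining (0.1% after 10% TCA fixation, 560 nm) assessed overt cytotoxicity.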

[18] = read-out: Urokinase-type plasminogen activator receptor (uPAR), PLAUR (gene 5329); test: BSK_BE3C_uPAR: BioMAP Diversity Plus: BE3C Assay for Urokinase-type plasminogen activator receptor (uPAR) Biomarker Activity (AID 2283039); details: primary human bronchial epithelial cells; actives raise or lower the signal
Summary of the method: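 Primary human bronchial epithelial cells dosed for 24 h; uPAR quantified by ELISA with bidirectional fitting against DMSO. Overt cytotoxicity assessed in parallel cultures by SRB total-protein staining (0.1% SRB, 560 nm).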

[19] = read-out: Interleukin-6 (IL6), IL6 (gene 3569); test: BSK_CASM3C_IL6: BioMAP Diversity Plus: CASM3C Assay for Interleukin-6 (IL6) Biomarker Activity for (AID 2283040); details: primary human coronary artery smooth muscle cells; actives raise or lower the signal
[20] = molecular target: human Vitamin D Receptor (VDR), VDR (gene 7421) (UniProt P11473); test: ATG_VDR_TRANS: Attagene TRANS-FACTORIAL HepG2 Assay for human Vitamin D Receptor (VDR) (AID 2283022; active means hit-call score of the fitted dose curve at least 0.9, where 1 is the maximum)
Chain of human Vitamin D Receptor (VDR), VDR (gene 7421) (P11473 whole entry, looked up, the tested form may be a part): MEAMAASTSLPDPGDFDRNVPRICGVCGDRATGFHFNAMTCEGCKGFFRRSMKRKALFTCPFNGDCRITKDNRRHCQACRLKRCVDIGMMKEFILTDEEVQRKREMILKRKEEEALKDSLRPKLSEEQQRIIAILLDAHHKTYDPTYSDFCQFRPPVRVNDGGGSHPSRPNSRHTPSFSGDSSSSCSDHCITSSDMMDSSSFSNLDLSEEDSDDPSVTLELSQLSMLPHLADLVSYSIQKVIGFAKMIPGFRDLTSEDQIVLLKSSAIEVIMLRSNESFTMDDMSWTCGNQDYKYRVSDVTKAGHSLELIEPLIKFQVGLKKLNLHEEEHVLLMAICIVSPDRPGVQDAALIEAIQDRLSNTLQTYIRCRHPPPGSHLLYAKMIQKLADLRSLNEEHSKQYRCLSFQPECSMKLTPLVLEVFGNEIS
Summary of the method: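 Transactivation by an exogenous VDR-Gal4 chimera in transiently transfected HepG2 cells was measured as reporter transcript level 24 hours after chemical treatment. RT-PCR products were analysed by capillary electrophoresis and fitted in the positive direction relative to DMSO.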

Measured: AC50

CCC(C)c1ccc(O)cc1 (configuration not stated)
inactive: [1] | [2] | [3] | [4] | [5] | [6] | [7] | [8] | [9] | [10] | [11] | [12] | [13] | [14] | [15] | [16] | [17] | [18] | [19]

CCC12COCN1COC2
inactive: [1] | [2] | [3] | [4] | [5] | [6] | [7] | [8] | [9] | [10] | [11] | [12] | [13] | [14] | [15] | [16] | [17] | [18] | [19]

CC(C)(C)C(O)(CCc1ccc(Cl)cc1)Cn1cncn1 (configuration not stated)
inactive: [1] | [20] | [2] | [3] | [4] | [5] | [6] | [7] | [8] | [10] | [11] | [12] | [13] | [14] | [16] | [17] | [18] | [19]

COC(=O)Nc1nc2ccccc2[nH]1
inactive: [1] | [3] | [5] | [7] | [8] | [10] | [11] | [12] | [13] | [14] | [15] | [16] | [17] | [18] | [19]
active: [2] 8.51 µM | [4] 9.8 µM | [6] 14.5 µM | [9] 8.56 µM

O=C1CCCO1
inactive: [1] | [20] | [2] | [3] | [5] | [6] | [7] | [8] | [9] | [10] | [11] | [12] | [13] | [14] | [16] | [17] | [18] | [19]
active: [4] 16.3 µM

Nc1cc(Cl)cc(C(=O)O)c1Cl
inactive: [1] | [2] | [3] | [4] | [5] | [6] | [7] | [8] | [9] | [10] | [11] | [12] | [13] | [14] | [15] | [16] | [17] | [18] | [19]

Oc1ccc2ccc3cccc4ccc1c2c34
active: [1] 37.6 µM | [2] 30 µM | [4] 37.5 µM | [5] 31.6 µM | [6] 31.5 µM | [9] 30.4 µM | [11] 34.6 µM | [12] 34 µM | [13] 31.3 µM | [14] 31.2 µM | [16] 27.5 µM | [18] 33 µM
inactive: [20] | [3] | [7] | [8] | [10] | [17] | [19]
